From PubChem BioAssay (NCI)
This is part of a sample that, as a whole, favours compounds with a hit. Of some 83,000 tested, about 20% had one in any assay.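 Negative percent growth values reflect cell death: -40 means 40% of the cells present at the start died, and -100 means all died.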 A number with no mark means an inactive call. Calls of active or inactive are those of the source. Rule for the calls: active = growth percent below 10; inactive = the rest.

Tests used:
Test in all cases: NCI-60 one-dose screen, 48 h (100 = growth as untreated, 0 = no growth, -100 = all killed)
Conditions in all cases: 10 µM unless noted
SK-MEL-2 melanoma = system: SK-MEL-2 melanoma
EKVX NSCLC = system: EKVX NSCLC
SN12C renal = system: SN12C renal
UO-31 renal = system: UO-31 renal
TK-10 renal = system: TK-10 renal
ACHN renal = system: ACHN renal
CAKI-1 renal = system: CAKI-1 renal
CCRF-CEM leukemia = system: CCRF-CEM leukemia
MOLT-4 leukemia = system: MOLT-4 leukemia
RPMI-8226 leukemia = system: RPMI-8226 leukemia
OVCAR-8 ovarian = system: OVCAR-8 ovarian
OVCAR-5 ovarian = system: OVCAR-5 ovarian
OVCAR-4 ovarian = system: OVCAR-4 ovarian
SK-OV-3 ovarian = system: SK-OV-3 ovarian
IGROV1 ovarian = system: IGROV1 ovarian
OVCAR-3 ovarian = system: OVCAR-3 ovarian
HS 578T breast = system: HS 578T breast
NCI/ADR-RES ovarian = system: NCI/ADR-RES ovarian
A498 renal = system: A498 renal
SR leukemia = system: SR leukemia

SMILES | growth (SK-MEL-2 melanoma) | growth (EKVX NSCLC) | growth (SN12C renal) | growth (UO-31 renal) | growth (TK-10 renal) | growth (ACHN renal) | growth (CAKI-1 renal) | growth (CCRF-CEM leukemia) | growth (MOLT-4 leukemia) | growth (RPMI-8226 leukemia) | growth (OVCAR-8 ovarian) | growth (OVCAR-5 ovarian) | growth (OVCAR-4 ovarian) | growth (SK-OV-3 ovarian) | growth (IGROV1 ovarian) | growth (OVCAR-3 ovarian) | growth (HS 578T breast) | growth (NCI/ADR-RES ovarian) | growth (A498 renal) | growth (SR leukemia)
COc1ccc(-n2c(=O)sc3c(Cl)nc(C)nc32)c(OC)c1 | 99.4% | 75.9% | 81% | -23.2% (active) | 115% | 95.6% | -58.1% (active) | 55.9% | 78.2% | 106% | 56.9% | 92% | 101% | 83.8% | 28.8% | 68.8% | 93.9% | 101% | – | –
Cn1c(=O)c2[nH]c(C3CC=CCC3)nc2n(C)c1=O (stereo unspecified) | 97.6% | 113% | 99.4% | 72.3% | 112% | 101% | 118% | 104% | 123% | 101% | 106% | 94.7% | 111% | 99.1% | 111% | 105% | 97.7% | 112% | – | –
C=C1CCC2C3(C)COC(c4ccc(N(C)C)cc4)OC3CCC2(C)C1C/C=C1/C(=O)OCC1O (stereo unspecified) | 45.1% | 85.7% | 44.9% | 54.2% | 94.3% | 79.3% | – | -41.6% (active) | 37.7% | -52.9% (active) | 47.5% | 96.3% | 68.3% | 84% | 39.3% | – | – | 65.1% | 109% | 21.9%
O=[N+]([O-])c1ccc(Sc2ncccn2)c([N+](=O)[O-])c1 | 48.5% | 65.8% | 58.5% | 1.15% (active) | 53.7% | 27.8% | – | -37.2% (active) | -25.8% (active) | -29.3% (active) | 65.8% | 81.1% | 51.8% | 95.2% | -9.02% (active) | 7.76% (active) | 88.6% | 53.8% | 72.5% | –
C1=Cc2ccccc2N(c2nnc(-c3ccccc3)o2)c2ccccc21 | 108% | 94.3% | 96.2% | 83.9% | 114% | 95.1% | – | 73.9% | 83.5% | – | 95.4% | 98.2% | 92.1% | 114% | 92.9% | 107% | 102% | 92.2% | 80% | 32.3%
Cc1ccc(C(=O)NCCCNc2nccc(-n3ccc4cccnc43)n2)cc1 | 105% | 86.1% | 95.1% | 85.9% | 67.7% | 83.2% | – | 107% | 94.1% | – | 100% | 89.8% | 96.3% | 106% | 88.6% | 105% | 101% | 92.3% | 81.7% | 92.7%
CCN(CC)CCC(CNc1c2ccc(Cl)cc2nc2ccc(OC)cc12)c1ccccc1 (stereo unspecified) | -71.2% (active) | 52.1% | 16.8% | -95.2% (active) | -11% (active) | -95% (active) | – | 0.732% (active) | -7.09% (active) | -23.6% (active) | -15.1% (active) | -9.48% (active) | – | 35.3% | -10.5% (active) | -30.5% (active) | -27.6% (active) | -1.8% (active) | 88.8% | -6.4% (active)
O=c1cc(Cc2ccc([N+](=O)[O-])cc2)[nH]c(=O)[nH]1 | 94.6% | 115% | 98.4% | 67% | 97.9% | 98.1% | – | 91.1% | 94.9% | 91.6% | 103% | 98.2% | 108% | 99.1% | 117% | 126% | 100% | 109% | 110% | –
O=C1Nc2ccc3c(c2/C1=C\c1cc2c(cc1Br)OCO2)OCO3 | 42.4% | 37.3% | 26.7% | -15.9% (active) | -31.2% (active) | 11.4% | – | 10% (active) | 35.7% | 14.4% | 35% | 65.2% | -45.5% (active) | 2.7% (active) | -7.11% (active) | – | -14.5% (active) | 1.49% (active) | 19.1% | 29.3%
CCCCCCCC[C@@H](O)CC(=O)N[C@@H](CC(N)=O)C(=O)N[C@@H](CCC(N)=O)C(=O)N[C@@H](CC(=O)c1cc(C)cc(O)c1C(=O)c1c(O)cccc1O)CC(C)C | 51.9% | 61.1% | 25.4% | 63.2% | -6.12% (active) | 31.9% | 40.6% | 11.6% | 14% | 10.9% | 47.6% | 39.9% | 41.1% | 63.4% | 15.1% | -3.89% (active) | 26.9% | 93.7% | – | –
CN(C)c1nc2c(N)ncnc2n1C1OC(CO)C(O)C1O (stereo unspecified) | 99.4% | 112% | 104% | 79.5% | 107% | 99.4% | – | 105% | 111% | 92.1% | 107% | 97.6% | 123% | 116% | 111% | – | 106% | 114% | 114% | 99%
Oc1ccc2cc(Br)ccc2c1-c1c(O)ccc2cc(Br)ccc12 | 74.9% | 57.6% | 60.7% | 24.3% | 52% | 23.1% | – | 45% | 40.2% | 64.9% | 72.7% | 94.1% | – | 64.7% | 28% | 65.5% | 50.2% | 56.2% | 72% | 30.9%
CN1CCN(Cc2ccc(NC(=O)c3cncc(C#Cc4cnc(N)c5ccncc45)c3)cc2C(F)(F)F)CC1 | -25.2% (active) | 13.9% | 6.05% (active) | 3.59% (active) | 48.6% | 2.28% (active) | – | 14.2% | 16.6% | 18.5% | 29.6% | 9.45% (active) | 25.5% | -12.1% (active) | 4.51% (active) | 35.2% | -0.418% (active) | 71.8% | -22.7% (active) | 20.6%
NC1=NC(SCc2ccccc2CCl)c2ncn(Cc3ccccc3CCl)c2N1 (stereo unspecified) | -4.24% (active) | 77.9% | 37.8% | 61.3% | 56.2% | 31.8% | 32.4% | – | 14.5% | 76.7% | 22.8% | 110% | 42.9% | 89.7% | -26.3% (active) | – | 33.8% | 69% | – | 9.1% (active)
C/C=C(\C)C(C(=O)NC1CCCCC1)N(C(=O)C1CCc2cc(F)ccc2O1)c1ccc(Cl)cc1 (stereo unspecified) | 103% | 94.2% | 106% | 92.6% | 96.2% | 115% | – | 101% | 95.4% | 100% | 98.3% | 103% | – | 98.4% | 103% | 111% | 94.7% | 97.2% | 109% | 111%
O=[N+]([O-])c1cnc(Sc2ccncn2)s1 | -58% (active) | 61.7% | 63.6% | -88.3% (active) | 4.67% (active) | -97.8% (active) | – | -32.3% (active) | -42.3% (active) | -64.1% (active) | 73.3% | 94.1% | 53.9% | 114% | -80.7% (active) | -95.5% (active) | 58% | 67% | 88% | -69.7% (active)
c1ccc(Nc2nc(Nc3ccccc3)nc(Nc3ccccc3)n2)cc1 | 85.8% | 77.9% | 100% | 55.5% | 74.6% | 91.9% | 85% | – | 65.7% | 74.5% | 92.2% | 97.1% | 81.2% | 92.7% | 62.5% | 96.4% | 107% | 77.9% | – | 69.8%
